# From PubChem BioAssay (Tox21)
# Inconclusive results are not listed. Values without a mark were called inactive. Activity calls are given as the source filed them. Calls come from the whole dose curve; as a rule, active = well fitted activation curve with a large enough effect in the repeat runs; inconclusive = weak or mixed curves; inactive = flat fitted curve, though single readings scatter.
# Assay: A CellTox Green Cytotoxicity Assay to monitor cytotoxicity in HepG2 cells - 40 hour (AID 1224879); note: nearly all actives have a fitted effect of over 40% in size
# Conditions: CellTox Green fluorescence; series mostly up to 76.8 µM; cytotoxicity increase: at the top concentration
# Outline: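 Continuous culture of HepG2 cells with a membrane-impermeant DNA dye; rising fluorescence marks dead cells. Compound exposure lasted up to 40 h at 37 C, with reads every 8 h from 0 h.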
# % is set by controls: 0 for no effect and ±100 for the full control effect; potency is the fitted concentration of half-maximal effect.
Compound,cytotoxicity increase,Potency
Cc1cc(C(F)(C(F)(F)F)C(F)(F)F)ccc1NC(=O)c1cccc(I)c1C(=O)NC(C)(C)CS(C)(=O)=O,-9.73% [at 35.3 µM],
O=C(O)COc1nc(Cl)c(Cl)cc1Cl,-0.984%,
ClC(Cl)=C(c1ccc(Cl)cc1)c1ccc(Cl)cc1,25.8%,
CCN(CC)C(=S)[S-].CCN(CC)C(=S)[S-].[Zn+2],,10.9 µM (active)
CCCCCCCCCCCCCCC(Br)C(=O)O (stereo not drawn),,17.4 µM (active)
O=c1oc2ccccc2c(O)c1Cc1c(O)c2ccccc2oc1=O,-14% [at 35.3 µM],
ClCc1ccc(Cl)cc1Cl,0.822%,
O=C(CCl)C(Cl)Cl,,49.4 µM (active)
Clc1ccc(CO/N=C(\Cn2ccnc2)c2ccc(Cl)cc2Cl)c(Cl)c1,,26.8 µM (active)
O=c1c(C2CC(c3ccc(-c4ccc(Br)cc4)cc3)Cc3ccccc32)c(O)sc2ccccc12 (stereo not drawn),-3.66% [at 35.3 µM],
CC(=[OH+])/C=C(/C)[O-].CC(=[OH+])/C=C(\C)[O-].CC(=[OH+])/C=C(\C)[O-].[Al],-6.77%,
Clc1ccc(-c2ccc(Cl)c(Cl)c2Cl)c(Cl)c1Cl,1.49%,
S=C(SSC(=S)N1CCCCC1)N1CCCCC1,,0.169 µM (active)
CCCCCCCCCCCCCCCC[n+]1ccccc1,,15.5 µM (active) [middle of 4 runs]
Nc1ccc(Cc2ccc(N)c(Cl)c2)cc1Cl,-17.2%,
Oc1ccc2ccc3cccc4ccc1c2c34,,54.9 µM (active)
Nc1c(Oc2ccccc2)cc(O)c2c1C(=O)c1ccccc1C2=O,-9.39% [at 35.3 µM],
CC(c1ccc(O)cc1)c1ccc(O)cc1,1.33%,
CC(C)(C)c1ccc(CSc2cnn(C(C)(C)C)c(=O)c2Cl)cc1,,43.6 µM (active)
CC(C)[C@H](C(=O)OC(C#N)c1cccc(Oc2ccccc2)c1)c1ccc(OC(F)F)cc1 (stereo partly drawn),-9.18%,
COP(=S)(OC)Oc1cc(Cl)c(Br)cc1Cl,1.79%,
CCOP(=S)(OCC)SCCS(=O)(=O)CC,15%,
CS(=O)(=O)c1ccc(C(=O)C2C(=O)CCCC2=O)c([N+](=O)[O-])c1,,2.23 µM (active)
CC[C@H]1C[C@@H]2C[C@H]3c4[nH]c5ccc(OC)cc5c4CCN(C2)[C@@H]13,,54 µM (active)
NC(=O)c1ccc(N)nc1,0%,
CN(C)[C@@H]1C(=O)C(C(N)=O)=C(O)[C@@]2(O)C(=O)C3=C(O)c4c(O)ccc(Cl)c4[C@@](C)(O)[C@H]3C[C@@H]12,-6.05%,
CCCOCC(=Nc1ccc(Cl)cc1C(F)(F)F)n1ccnc1,,43.6 µM (active)
CCCCCCCCc1ccc(O)cc1,,19.6 µM (active)
